The source of these data is PubChem BioAssay AID2417 (National Center for Advancing Translational Sciences (NCATS), 2010).

The structures appear in SMILES notation. Screen size: about 140,000 compounds; about 4,300 (3.1%) were called active. Roughly 21% stayed inconclusive and do not appear here. Only a selection was taken, and actives are over-represented in it overall. A number with no mark means an inactive call.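 The calls were made as follows: active = readout at or below -70, meaning at least 70% loss of cells showing the perinucleolar compartment, a nuclear body marking cancer cells; inconclusive = readout between -30 and a set limit; inactive = the rest.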

This assay in a line: High Content Assay for Compounds that inhibit the Assembly of the Perinucleolar Compartment. The settings on record: PC3M PTB-GFP, PNC prevalence imaging, 16 h; at 10 µM; active compounds read low. From the text:
High Content Assay for Compounds that inhibit the Assembly of the Perinucleolar Compartment NIH Chemical Genomics Center [NCGC] NIH Molecular Libraries Probe Centers Network [MLPCN] MLPCN Grant: MH082371-01A2 Assay Submitter (PI): Sui Huang, Northwestern University, Feinberg School of Medicine, Cell and Molecular Biology, Chicago, Illinois. The perinucleolar compartment (PNC) is a non-membrane-bound nuclear subdomain that is associated with but structurally distinct from the nucleolus. The PNC is a heritable trait, in which the number of PNCs per cell in daughter cells often mimics that of their mother cells. The PNC is heterogeneous in shape, is stable through interphase, disassembles during mitosis, and reassembles in early G1. The PNC is concentrated with newly synthesized RNA polymerase III (pol III) RNAs (MRP RNA, RNAse P H1 RNA, hY RNAs[hY1, 2, 5], Alu RNA, and SRP [7SL] RNA) and RNA binding proteins (nucleolin, PTB, CUG-BP, KSRP, Raver1, Raver2, and Rod). […] Extensive in vitro studies have shown that the PNC is unique to tumor cells and preferentially forms in tumor cells derived from solid tissues. Examination of cancer cell lines from various origins and malignant capacities has shown that PNC prevalence correlates with the malignancy of tumors and has the potential to be developed as a pan-cancer prognostic marker. […] Although the PNC is associated with a DNA locus and a handful of components have been identified, much remains to be investigated regarding the structure and function of the PNC and its mechanistic link to cancer. We have previously shown that PNC prevalence reduction is a valid strategy to identify compounds that can be used to study the structure and function of the PNC. It is necessary, however, to create a screening platform that is able to test a large number of compounds in an automated fashion. Here we report the development and robustness of an automated whole-cell phenotypic image-based screening assay that is capable of identifying such compounds.
PNC High Content Imaging Assay Procedure: 1. Cells at a density of 75-90% confluency in T175 flasks were harvested using 7 ml TrypLE Express cell dissociation reagent. After dissociation (5 minutes room temperature incubation) 10 ml of complete media was added to the TrypLE/cell suspension. The liquid was transferred to a 50 ml Conical tube and cells were pelleted at 1000 RPM for 5 min. Supernatant was removed and cells were resuspended to a final density of 150-200 cells/ul in complete media. 2. Cells were plated in 5 ul volume (750-1000 cells/well) into 1536 well Black uclear Aurora Low Base plates and allowed to recover and adhere at 37 C in a humidified 5% CO2 incubator for 4 hours. 3. After 4 hour incubation, compound libraries (23 nl of […] in columns 5-48) were transferred to the plates in duplicate using a 1536 well pintool. Camptothecin positive control (59 uM final) was added to column 2 and 1:3 dilutions of camptothecin was added to column 3. DMSO negative controls were present in columns 1 and 4. 4. After a 16 hour incubation in the 37 C incubator, cells were fixed by the addition of 4 ul of 6% EM grade paraformaldehyde (containing 0.1% triton X 100) directly to the cells. The plates were incubated at room temperature for 20 minutes. The liquid was removed using a 32 channel Kalypsys aspirator and the fixed cells were washed twice with 5 ul PBS followed by a final addition of 5 ul PBS containing 1 ug/ml Hoechst 33342. 5. Fixed plates were sealed and sotred at 4C until imaged. 6. Plates were imaged on an InCell 1000 automated microscope using a 20 x objective, a standard FITC filter set, no camera binning, and an exposure time of ~100-150 msec/well. 7. Data analysis. PNC prevalence was determined using the Multitarget analysis module from InCell Workstation software (V3.5 ) and analysis was run on a quad core workstation using the Incell Developer Toolbox (V1.7). […]
`Cc1ccn(CC(=O)N2N=C(C(F)F)CC2(O)C(F)F)n1` (stereo not given): the activity change (PNC), negative = inhibition was 3.67%.
The figure for `O=C(c1ccc2c(c1)OCO2)N1CCNc2ccccc2C1` is -29.9%.
Regarding `O=C1NC(c2ccccc2)CCC1(Cl)Cl` (stereo not given), the activity change (PNC), negative = inhibition is -7.09%.
Turning to `N=c1c2c(-c3ccccc3)c(-c3ccccc3)n(Cc3ccccc3)c2ncn1CCCO`, the activity change (PNC), negative = inhibition is -90.2% (active).
Then `COc1ccc(-n2c(C)cc(C(=O)CN3C(=O)NC4(CCc5ccccc54)C3=O)c2C)cc1` (stereo not given), with -15%; and `COc1ccc(C(=O)Nc2ccc(S(=O)(=O)NC(C)C)cc2)cc1`, with -112% (active); and `O=C(NCCCn1ccnc1)Nc1ccc(Cl)cc1Cl`, with -114% (active).
The figure for `Cc1ccc(C(C[N+](=O)[O-])c2c(C)cc3ccccn23)cc1` (stereo not given) is -2.04%.
Then `Cc1ccc(NC(=S)NC(=O)c2ccc(-c3ccccc3)cc2)c(C)c1`, with 6.22%; and `Cc1cc(C)nc(N(C#N)CC(=O)Nc2ccccc2)n1`, with -18.1%; and `COc1cccc(/C=N\NC(=O)C2=NNC(=O)C2C)c1O` (stereo not given), with -8.21%.
Take `CCOC(=O)Cc1csc(SCC(=O)NC(C)C23CC4CC(CC(C4)C2)C3)n1` (stereo not given): the activity change (PNC), negative = inhibition is 20%.
The figure for `CCC1(C(=O)c2ccccc2)C(c2cccc([N+](=O)[O-])c2)C1(C(=O)OC)C(=O)OC` (stereo not given) is -9.15%.
Then `COC(=O)C1=C(C(=O)OC)C2(OC1c1ccc(Br)cc1)C(=O)c1ccccc1C2=O` (stereo not given), with -100% (active); and `O=C(Nc1nc2ccccc2s1)c1ccc2c(c1)OCO2`, with 62.8%; and `O=C(Nc1ccc2c(c1)OCCO2)c1ccncc1`, with -27.2%.
The figure for `Cc1ccc(NC(=O)Cn2cccc2C2=NC(c3ccccc3)CO2)c(C)c1` (stereo not given) is 17.1%.
Turning to `Cc1cccc(N2C(=O)SC(SC(=Nc3ccccc3)Nc3ccccc3)C2=O)c1` (stereo not given), the activity change (PNC), negative = inhibition was 64.7%.
Then `CC(C)(C)CC(C)(C)NCC(O)COCCOc1ccc(Br)cc1` (stereo not given), with 6.23%; and `CN1CCN(CC(=O)Nc2sc3c(c2C#N)CCC(C(C)(C)C)C3)CC1` (stereo not given), with -86.5% (active); and `CC1(C)C(C=C(Cl)Cl)C1C(=O)N(Cc1ccc(Cl)cc1)C1CCS(=O)(=O)C1` (stereo not given), with 32.1%.
Then `CCOc1ccccc1C1C(C(=O)OC)=CN(C)C=C1C(=O)OC`, with 3.14%; and `CC(C)(C)n1nnc(CCc2nnn(C(C)(C)C)n2)n1`, with -91.9% (active).
On to `Cc1ccc(NC(=O)CC2C(=O)N(Cc3ccccc3)C(=S)N2NC(=O)c2cccc(F)c2)c(C)c1` (stereo not given), for which the activity change (PNC), negative = inhibition is -107% (active).
The figure for `COc1cc(NS(=O)(=O)c2ccc(N=Cc3c(C)[nH]n(-c4ccccc4)c3=O)cc2)nc(OC)n1` is -26.4%.
Then `O=C(Cc1ccccc1)NNC1CC(=O)N(c2ccc(Br)cc2)C1=O` (stereo not given), with 6.12%; and `COc1ccccc1N1CCN(C(=O)c2cc(-c3ccc(Cl)c(Cl)c3)on2)CC1`, with 321%.
Then `Cc1ccccc1Nc1nc(N)nc(CSc2ccccc2)n1`, with -3.06%; and `COc1ccc(C(=O)N2CC3(C)CC2CC(C)(C)C3)cc1OC` (stereo not given), with -104% (active).
`CCOC(=O)N1CCN(C(=O)COc2ccc(Br)cc2)CC1`: the activity change (PNC), negative = inhibition is -29.5%.
On to `Cc1cccc(NC(=O)CN2C(=O)CNC2=O)c1`, for which the activity change (PNC), negative = inhibition was 48.7%.
The figure for `COc1ccc(NC(=O)c2ccccc2[N+](=O)[O-])cc1OC` is 40.9%; for `Brc1ccc(OCCn2ccnc2)cc1` it is -118% (active); for `Cc1ccc(N=C2NC(=O)c3cccc([N+](=O)[O-])c32)cc1` it is 43.8%.
Turning to `CC(=O)Nc1ccc(/C(C)=N/NC(=O)CN(c2ccccc2Br)S(C)(=O)=O)cc1`, the activity change (PNC), negative = inhibition is -2.45%.
In the case of `CCn1c(/C=N/NC(=O)c2ccc(OC)cc2)nc2ccccc21`, the activity change (PNC), negative = inhibition was 27.2%.
Then `CCc1ccc2c(c1)C(c1ccc([N+](=O)[O-])cc1)=NNC(c1ccccc1)=N2`, with 34.2%.
Take `COc1ccc(C(CCNCc2ccccc2F)c2ccc(F)cc2)cc1` (stereo not given): the activity change (PNC), negative = inhibition was -83.9% (active).
The figure for `COc1ccccc1NC(=O)c1ccc2nc(N3C(=O)CCC3=O)sc2c1` is 133%; for `CCCCOc1ccc(C(=O)N/C(=C/C=C/c2ccccc2)C(=O)N2CCOCC2)cc1` it is -12.2%; for `CC(C)(C)NC(=O)C(=O)NCc1ccncc1` it is -17.6%.
Then `COc1ccc(-c2cc3ccc(OCc4nn[nH]n4)cc3oc2=O)cc1`, with -119% (active); and `O=C(Nc1cc(C(F)(F)F)ccc1Cl)c1cc(C2CC2)on1`, with -19.5%.
For the compound `O=C1OC(c2ccc(Cl)cc2)=N/C1=C\c1cccnc1`, the activity change (PNC), negative = inhibition was 41.2%.
The figure for `CCCC/S(C)=N/S(=O)(=O)c1ccc(C)cc1` (stereo not given) is 24.9%.
